Records with an inconclusive call do not appear. The source made the active and inactive calls. Unless noted, calls come from the whole dose curve; as a rule, active = well fitted curve in the direction sought with a large enough effect in the repeat runs; inconclusive = weak or mixed curves; inactive = no such curve, though single readings can be large; an effect the other way counts as inactive or inconclusive.
Legend:
[1] = qHTS assay to identify small molecule agonists of the hypoxia (HIF-1) signaling pathway - cell viability counter screen (AID 1224844; calls by dose curve; note: nearly all actives have a fitted effect of over 50% in size)
How it was run: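 Luminescent ATP content (CellTiter-Glo, 30 min, room temperature) served as the viability measure in HRE-bla ME-180 cells exposed to compounds for 17 hrs in low-serum medium (0.5% dialyzed FBS).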

[2] = qHTS assay to identify small molecule agonists of H2AX (AID 1224845; active = well fitted activation curve with a large enough effect in the signal ratio in the repeat runs, not every such curve was filed as active; the % refers to the signal ratio)
How it was run: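 Wild-type CHO-K1 cells plated overnight, then exposed 3 hr at 37C to compounds at 15 concentrations (0.76% DMSO). Lysed, then HTRF anti-pH2AX(S139)-cryptate/anti-H2AX-d2 detection after 24 hr at room temperature; emissions 665 and 620 nm.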

[3] = qHTS assay to identify small molecule agonists of the hypoxia (HIF-1) signaling pathway (AID 1224846; active = well fitted activation curve with a large enough effect in the signal ratio in the repeat runs, not every such curve was filed as active; the % refers to the signal ratio)
How it was run: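 Measured by blue/green FRET after loading CCF4-AM: beta-lactamase expressed from a hypoxia response element in ME-180 cells. Test agents were delivered in DMSO and left 17 hrs; cells had been plated 5 hrs earlier in low-serum (0.5% dialyzed FBS) medium.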

[4] = qHTS assay to identify small molecule agonists of H2AX - cell viability counter screen (AID 1224847; calls by dose curve; note: top concentration of the series differs between compounds; nearly all actives have a fitted effect of over 30% in size)
How it was run: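 For this counter screen, overnight-attached CHO-K1 cells received test compounds (15 concentrations, 0.76% DMSO final); 3 hr later at 37C, CellTiter-Glo reagent was added and luminescence recorded after 30 min at room temperature.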

[5] = qHTS RealTime-Glo MT Cell Viability Assay in HepG2 cells - 24 hour (AID 1224867); note: nearly all actives have a fitted effect of over 50% in size
How it was run: (§1)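 HepG2 suspension premixed with RealTime-Glo reagents is plated at 600 cells per well and left 5 h at 37 C/5% CO2. Compounds in DMSO then go in, and bioluminescence reflecting viable cell number is recorded over 40 h.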

[6] = qHTS RealTime-Glo MT Cell Viability Assay in HEK293 cells - 32 hour (AID 1224868); note: top concentration of the series differs between compounds; nearly all actives have a fitted effect of over 50% in size
How it was run: (§2)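 Reads taken at 0, 8, 16, 24, 32 and 40 h from the same wells. HEK293 cells (600/well) carried RealTime-Glo reagents from seeding, with compound added after a 5 h settle at 37 C.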

[7] = A CellTox Green Cytotoxicity Assay to monitor cytotoxicity in HEK293 cells - 0 hour (AID 1224869); note: nearly all actives have a fitted effect of over 50% in size
How it was run: (§3)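 Each value comes from one timepoint of a single continuous run in which HEK293 cells with CellTox Green were exposed to compound for up to 40 h at 37 C, dye fluorescence rising with cell death.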

[8] = qHTS RealTime-Glo MT Cell Viability Assay in HepG2 cells - 40 hour (AID 1224870); note: nearly all actives have a fitted effect of over 50% in size
How it was run: (§4)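 HepG2 cells mixed with RealTime-Glo MT reagents (NanoLuc plus cell-permeant prosubstrate) were seeded at 600 cells/well, incubated 5 h at 37 C/5% CO2, then pinned with compounds in DMSO; nonlytic luminescence tracked viability during 40 h treatment.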

[9] = A CellTox Green Cytotoxicity Assay to monitor cytotoxicity in HEK293 cells - 40 hour (AID 1224871); note: nearly all actives have a fitted effect of over 45% in size
How it was run: as §3

[10] = qHTS RealTime-Glo MT Cell Viability Assay in HEK293 cells - 16 hour (AID 1224872)
How it was run: as §2

[11] = qHTS RealTime-Glo MT Cell Viability Assay in HepG2 cells - 8 hour (AID 1224873); note: nearly all actives have a fitted effect of over 55% in size
How it was run: as §4

[12] = qHTS RealTime-Glo MT Cell Viability Assay in HEK293 cells - 40 hour (AID 1224874); settings: RealTime-Glo luminescence; max response: active compounds read low; note: nearly all actives have a fitted effect of over 50% in size
How it was run: (§5)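 qHTS format; HEK293 cells with NanoLuc/prosubstrate reagent, 37 C/5% CO2 for 5 h pre-dosing; compounds 23 nL in DMSO; luminescence at each time point reflects viable cells.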

[13] = A CellTox Green Cytotoxicity Assay to monitor cytotoxicity in HEK293 cells - 24 hour (AID 1224875); note: series mostly up to about 77 µM; nearly all actives have a fitted effect of over 45% in size
How it was run: as §3

[14] = A CellTox Green Cytotoxicity Assay to monitor cytotoxicity in HepG2 cells - 16 hour (AID 1224876); note: nearly all actives have a fitted effect of over 45% in size
How it was run: (§6)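 Continuous culture of HepG2 cells with a membrane-impermeant DNA dye; rising fluorescence marks dead cells. Compound exposure lasted up to 40 h at 37 C, with reads every 8 h from 0 h.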

[15] = qHTS RealTime-Glo MT Cell Viability Assay in HepG2 cells - 32 hour (AID 1224877); note: nearly all actives have a fitted effect of over 55% in size
How it was run: as §1

[16] = A CellTox Green Cytotoxicity Assay to monitor cytotoxicity in HepG2 cells - 24 hour (AID 1224878); note: nearly all actives have a fitted effect of over 45% in size
How it was run: as §6

[17] = A CellTox Green Cytotoxicity Assay to monitor cytotoxicity in HepG2 cells - 40 hour (AID 1224879); note: nearly all actives have a fitted effect of over 40% in size
How it was run: as §6

[18] = qHTS RealTime-Glo MT Cell Viability Assay in HEK293 cells - 0 hour (AID 1224880)
How it was run: as §5

[19] = qHTS assay to identify small molecule antagonists of the estrogen related receptor (ERR) signaling pathway from Tox21 library (AID 1224848); note: nearly all actives have a fitted effect of over 50% in size
How it was run: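 Screening used an ERR reporter line supplied by NTP, exposed for 18 h at 37 C to library compounds delivered in DMSO. Signal was luciferase luminescence developed with ONE-Glo at room temperature for 30 min.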
% is set by controls: 0 for no effect and ±100 for the full control effect.

NCCCN(CCO)CCO
inactive: Potency [1] | Potency [2] | outcome [3] | Potency [4] | Potency [5] | Potency [6] | Potency [7] | Potency [8] | Potency [9] | Potency [10] | Potency [11] | max response [12] -7.84% | Potency [13] | Potency [14] | Potency [15] | Potency [16] | Potency [17] | Potency [18]

O=C(Cl)c1c(Cl)cccc1Cl
inactive: Potency [1] | Potency [2] | outcome [3] | Potency [4] | Potency [5] | Potency [6] | Potency [7] | Potency [8] | Potency [9] | Potency [10] | Potency [11] | max response [12] -14.9% | Potency [13] | Potency [14] | Potency [15] | Potency [16] | Potency [17] | Potency [18]

Cc1c(Cn2ccnc2)c2ccccc2n1CCC(=O)O
inactive: Potency [1] | Potency [2] | outcome [3] | Potency [4] | Potency [5] | Potency [6] | Potency [7] | Potency [8] | Potency [9] | Potency [10] | Potency [11] | max response [12] 4.63% | Potency [13] | Potency [14] | Potency [15] | Potency [16] | Potency [17] | Potency [18]

C=C(C)C(=O)OCCN(C)C
inactive: Potency [1] | Potency [2] | outcome [3] | Potency [4] | Potency [5] | Potency [6] | Potency [7] | Potency [8] | Potency [9] | Potency [10] | Potency [11] | max response [12] 0.256% | Potency [13] | Potency [14] | Potency [15] | Potency [16] | Potency [17]

COCCO
inactive: Potency [1] | Potency [2] | outcome [3] | Potency [4] | Potency [5] | Potency [6] | Potency [7] | Potency [8] | Potency [9] | Potency [10] | Potency [11] | max response [12] 11.8% | Potency [13] | Potency [14] | Potency [15] | Potency [16] | Potency [17]

O=C(O)C1CCC(C(=O)O)CC1 (stereo not drawn)
inactive: Potency [1] | Potency [2] | outcome [3] | Potency [4] | Potency [19] | Potency [5] | Potency [6] | Potency [7] | Potency [8] | Potency [9] | Potency [11] | max response [12] -2.66% | Potency [13] | Potency [14] | Potency [15] | Potency [16] | Potency [17] | Potency [18]

C[C@@H](C1=C(CCN(C)C)Cc2ccccc21)c1ccccn1
inactive: Potency [1] | Potency [2] | outcome [3] | Potency [4] | Potency [5] | Potency [6] | Potency [7] | Potency [8] | Potency [9] | Potency [10] | Potency [11] | max response [12] -16.8% | Potency [13] | Potency [14] | Potency [15] | Potency [16] | Potency [18]

— PubChem BioAssay (Tox21)
